Measurements reported in PubChem BioAssay (NCI).
This is part of a sample that, as a whole, favours compounds with a hit. Of some 83,000 tested, about 20% had one in any assay.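 The test compound was applied at a single concentration to cells in 96-well plates for 48 hours, and percent growth was recorded.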 Active and inactive are the calls of the source. Rule for the calls: active = growth percent below 10; inactive = the rest.

Assays:
Experiment in all cases: NCI-60 one-dose screen, 48 h (100 = growth as untreated, 0 = no growth, -100 = all killed)
Conditions in all cases: 10 µM unless noted
HCT-15 colon = system: HCT-15 colon
HT29 colon = system: HT29 colon
SNB-75 CNS = system: SNB-75 CNS
SNB-19 CNS = system: SNB-19 CNS
U251 CNS = system: U251 CNS
PC-3 prostate = system: PC-3 prostate
SK-MEL-5 melanoma = system: SK-MEL-5 melanoma
UACC-62 melanoma = system: UACC-62 melanoma
LOX IMVI melanoma = system: LOX IMVI melanoma
SK-MEL-28 melanoma = system: SK-MEL-28 melanoma

Measured: growth

O=C1COCCN1c1ccc(Nc2nc(Cl)nc(OCc3cn(Cc4ccccc4)nn3)n2)cc1
inactive: HCT-15 colon 93.3% | HT29 colon 90.8% | SNB-75 CNS 101% | SNB-19 CNS 90.3% | U251 CNS 83.4% | PC-3 prostate 89.4% | SK-MEL-5 melanoma 95.8% | UACC-62 melanoma 92.2% | LOX IMVI melanoma 75.7% | SK-MEL-28 melanoma 101%

O=C(NCCCCNC(=O)OCc1ccc2c(Cl)cc(Cl)c(O)c2n1)OCc1ccc2c(Cl)cc(Cl)c(O)c2n1
active: U251 CNS 9.05% | SK-MEL-5 melanoma -46.4%
inactive: HCT-15 colon 13% | HT29 colon 103% | SNB-75 CNS 24.6% | SNB-19 CNS 62.7% | PC-3 prostate 18.8% | UACC-62 melanoma 36.7% | LOX IMVI melanoma 14.4% | SK-MEL-28 melanoma 50.6%

O=[N+]([O-])C1C(c2ccccc2)C12c1ccccc1-c1ccccc12 (stereo not given)
active: HT29 colon -13.4% | U251 CNS -15.2% | SK-MEL-5 melanoma -16.5% | LOX IMVI melanoma -44.4%
inactive: HCT-15 colon 17.5% | SNB-75 CNS 29% | SNB-19 CNS 43.3% | PC-3 prostate 12.2% | UACC-62 melanoma 17.8% | SK-MEL-28 melanoma 49.2%

CCCCCCCCCCCCCCCCCCOc1ccccc1CC(=O)OCC[N+]1(C)CCCC1
inactive: HCT-15 colon 68.1% | HT29 colon 12.4% | SNB-19 CNS 31.1% | PC-3 prostate 21.8% | UACC-62 melanoma 23.3% | SK-MEL-28 melanoma 49.7%
active: SNB-75 CNS 7.26% | U251 CNS 7.62% | SK-MEL-5 melanoma 1.15% | LOX IMVI melanoma -94.4%

COC(=O)c1c2c(c(C)[n+]([O-])c1C)C(=O)C=C(NCc1ccc(Br)cc1)C2=O
active: HCT-15 colon -63% | HT29 colon -5.46% | SNB-75 CNS -98.6% | SNB-19 CNS -87.2% | U251 CNS -41% | PC-3 prostate -11.1% | SK-MEL-5 melanoma -97.5% | UACC-62 melanoma -59.5% | LOX IMVI melanoma -75.7% | SK-MEL-28 melanoma -39.6%

Cc1ccc(-c2cc(-c3ccc(Cl)cc3)nc(NC(=O)c3cccnc3)n2)cc1
inactive: HCT-15 colon 94.5% | HT29 colon 109% | SNB-75 CNS 99.8% | SNB-19 CNS 94.6% | U251 CNS 101% | PC-3 prostate 85.5% | SK-MEL-5 melanoma 93.6% | UACC-62 melanoma 76% | LOX IMVI melanoma 95.7% | SK-MEL-28 melanoma 106%

Nc1c(C(=O)Nc2ccncc2)sc2nc3c(cc12)CCCCCC3
inactive: HCT-15 colon 63.5% | HT29 colon 41.9% | SNB-75 CNS 84.2% | SNB-19 CNS 84.1% | U251 CNS 76.2% | PC-3 prostate 90.3% | SK-MEL-5 melanoma 56.8% | UACC-62 melanoma 89.6% | LOX IMVI melanoma 84.8% | SK-MEL-28 melanoma 88.6%

CO[C@]12C=C/C(=C(/C(=O)OCc3cccnc3)C(=O)CCCCCCCC[C@@]3(OC)C=C/C(=C(/C(=O)OCc4cccnc4)C(=O)CCCCCCCC1)O3)O2
inactive: HT29 colon 14.5% | SNB-75 CNS 55% | SNB-19 CNS 33.7% | U251 CNS 20.3%
active: HCT-15 colon 2.29% | PC-3 prostate 8.77% | SK-MEL-5 melanoma -59.1% | UACC-62 melanoma -54% | LOX IMVI melanoma -35.9% | SK-MEL-28 melanoma -5.65%

C#Cc1ccc(NC(=O)c2ccc(/C=C/C(=O)c3nccn3C)cc2)cc1
active: HCT-15 colon -44.4% | HT29 colon -17.3% | SNB-75 CNS -98.3% | SNB-19 CNS -78.9% | U251 CNS -67% | PC-3 prostate -56.2% | SK-MEL-5 melanoma -94.3% | UACC-62 melanoma -50.7% | LOX IMVI melanoma -93% | SK-MEL-28 melanoma -30.7%

CCOc1ccc(NC(=O)CSc2oc(-c3ccccc3)nc2S(=O)(=O)c2ccc(F)cc2)cc1
inactive: HCT-15 colon 77% | HT29 colon 73.7% | SNB-75 CNS 103% | SNB-19 CNS 88% | U251 CNS 53.4% | PC-3 prostate 55.7% | SK-MEL-5 melanoma 79.7% | UACC-62 melanoma 62.8% | LOX IMVI melanoma 74.1% | SK-MEL-28 melanoma 72.6%

CCCCCC(=O)OCC(=O)O[C@@H]1C[C@]2(C(C)C)O[C@@]1(C)[C@@H]1CC[C@@H](C)[C@H]1[C@@H]2OC(=O)/C=C/c1ccccc1
inactive: HCT-15 colon 68.8% | HT29 colon 56.1% | SNB-75 CNS 89% | SNB-19 CNS 87% | U251 CNS 65.9% | PC-3 prostate 55.5% | SK-MEL-5 melanoma 95.7% | UACC-62 melanoma 62.1% | LOX IMVI melanoma 68.6% | SK-MEL-28 melanoma 101%

CN(C)CCCC1(c2ccc(F)cc2)OCc2cc(-c3cncc4ccccc34)ccc21 (stereo not given)
active: U251 CNS 3.14% | SK-MEL-5 melanoma -88.8% | SK-MEL-28 melanoma -65%
inactive: HCT-15 colon 38.3% | HT29 colon 13.5% | SNB-75 CNS 41.6% | SNB-19 CNS 54% | PC-3 prostate 44.9% | UACC-62 melanoma 11.5% | LOX IMVI melanoma 19.3%

Cn1cc(-c2csc(-c3c[nH]c4ccc(Br)cc34)n2)c2cnccc21
active: HCT-15 colon -78.9% | HT29 colon -70% | SNB-75 CNS -95.8% | SNB-19 CNS -85.5% | U251 CNS -85.8% | PC-3 prostate -79.5% | SK-MEL-5 melanoma -67.7% | UACC-62 melanoma -90.6% | LOX IMVI melanoma -92.7% | SK-MEL-28 melanoma -93.6%

O=C1CNC(c2ccccc2)C(c2ccccc2)N1 (stereo not given)
inactive: HCT-15 colon 104% | HT29 colon 85.2% | SNB-75 CNS 75.8% | SNB-19 CNS 100% | U251 CNS 97.5% | PC-3 prostate 81.6% | SK-MEL-5 melanoma 104% | UACC-62 melanoma 96.6% | LOX IMVI melanoma 92.1% | SK-MEL-28 melanoma 171%

Fc1ccc(-c2nn(-c3ccccc3)cc2-c2nc3ccccc3o2)cc1
inactive: HCT-15 colon 33.9% | HT29 colon 99.6% | SNB-75 CNS 119% | SNB-19 CNS 67.3% | U251 CNS 33.4% | PC-3 prostate 51.6% | SK-MEL-5 melanoma 57.9% | UACC-62 melanoma 74.9% | LOX IMVI melanoma 24.7% | SK-MEL-28 melanoma 108%

O=C(/C=C/c1ccccc1)c1cccc(OCCCOc2cccc(C(=O)/C=C/c3ccccc3)c2)c1
inactive: HCT-15 colon 57.4% | HT29 colon 52.4% | SNB-75 CNS 93.9% | SNB-19 CNS 85.7% | U251 CNS 64.3% | PC-3 prostate 82.8% | SK-MEL-5 melanoma 100% | UACC-62 melanoma 87.3% | LOX IMVI melanoma 58.1% | SK-MEL-28 melanoma 102%

COc1ccccc1Nc1nc2c(s1)C1=CC[C@H]3[C@@H]4CC[C@H]([C@H](C)CCCC(C)C)[C@@]4(C)CC[C@@H]3[C@@]1(C)CC2
inactive: HCT-15 colon 103% | HT29 colon 101% | SNB-75 CNS 97.6% | SNB-19 CNS 104% | U251 CNS 113% | PC-3 prostate 92.7% | SK-MEL-5 melanoma 100% | UACC-62 melanoma 96.7% | LOX IMVI melanoma 94% | SK-MEL-28 melanoma 110%

N#Cc1c(-c2cccs2)cc(-c2cccnc2)[nH]c1=O
inactive: HCT-15 colon 102% | HT29 colon 111% | SNB-75 CNS 102% | SNB-19 CNS 98.1% | U251 CNS 96.9% | PC-3 prostate 101% | SK-MEL-5 melanoma 102% | UACC-62 melanoma 95.5% | LOX IMVI melanoma 97.5% | SK-MEL-28 melanoma 104%

COc1cc(OC)cc(C2=C3CC[C@@H]4[C@H](CC[C@]5(C)C(=O)CC[C@@H]45)C3=CC3C(O)c4cccnc4N4C(=O)COC234)c1 (stereo not given in full)
inactive: HCT-15 colon 100% | HT29 colon 104% | SNB-75 CNS 72.9% | SNB-19 CNS 92% | U251 CNS 93.8% | PC-3 prostate 94.7% | SK-MEL-5 melanoma 98.1% | UACC-62 melanoma 94.1% | LOX IMVI melanoma 95.9% | SK-MEL-28 melanoma 115%

C/C(=C(/c1ccc(Cl)cc1)c1ccc(OCCN2CCCC2)cc1)c1ccc(Cl)cc1
inactive: HCT-15 colon 42.1% | SNB-75 CNS 115% | SNB-19 CNS 85.8% | U251 CNS 68.6% | PC-3 prostate 66.4% | SK-MEL-5 melanoma 82.4% | UACC-62 melanoma 93.9% | LOX IMVI melanoma 78% | SK-MEL-28 melanoma 92.8%
active: HT29 colon 9.33%

Nc1c(C(=O)Nc2ccccc2Cl)sc2nc3c(cc12)C(O)CCC3 (stereo not given)
active: HT29 colon 6.13%
inactive: HCT-15 colon 30.5% | SNB-75 CNS 22.9% | SNB-19 CNS 41.6% | U251 CNS 29.4% | PC-3 prostate 36.8% | SK-MEL-5 melanoma 21.4% | UACC-62 melanoma 47.9% | LOX IMVI melanoma 45.5% | SK-MEL-28 melanoma 79.2%

CN1C(=O)/C(=C/c2ccc(C(=O)Nc3ncc(Cc4ccc(Cl)cc4)s3)cc2)SC1=S
inactive: HCT-15 colon 21.7% | HT29 colon 20.2% | SNB-75 CNS 52.1% | SNB-19 CNS 69.3% | U251 CNS 61.7% | PC-3 prostate 55.1% | SK-MEL-5 melanoma 26.2% | UACC-62 melanoma 21.4% | LOX IMVI melanoma 18% | SK-MEL-28 melanoma 60.2%

N#Cc1cccc(-c2c(-c3ccc4ccccc4c3)oc3ccccc3c2=O)c1
inactive: HCT-15 colon 33.9% | HT29 colon 10.9% | SNB-75 CNS 51.1% | SNB-19 CNS 53.7% | U251 CNS 45.6% | PC-3 prostate 34.1% | SK-MEL-5 melanoma 31% | UACC-62 melanoma 33.9% | LOX IMVI melanoma 50.7% | SK-MEL-28 melanoma 58%

O=[N+]([O-])c1ccc(-c2nc(N3CCOCC3)c3c4c(sc3n2)CCCC4)cc1
inactive: HCT-15 colon 97.8% | HT29 colon 94.8% | SNB-75 CNS 76.6% | SNB-19 CNS 115% | U251 CNS 102% | PC-3 prostate 101% | SK-MEL-5 melanoma 94.1% | UACC-62 melanoma 85.1% | LOX IMVI melanoma 86% | SK-MEL-28 melanoma 111%

O=c1oc2ccccc2cc1C1=NN=C(SCc2ccccc2)SC1
inactive: HCT-15 colon 101% | HT29 colon 105% | SNB-75 CNS 85.7% | SNB-19 CNS 103% | U251 CNS 92.2% | PC-3 prostate 94% | SK-MEL-5 melanoma 100% | UACC-62 melanoma 101% | LOX IMVI melanoma 99.7% | SK-MEL-28 melanoma 109%

C[C@]12CC[C@@H]3c4ccc(O)c([N+](=O)[O-])c4CC[C@H]3[C@@H]1CCC2=O
inactive: HCT-15 colon 94.4% | HT29 colon 95.5% | SNB-75 CNS 58.1% | SNB-19 CNS 107% | U251 CNS 93.2% | PC-3 prostate 97% | SK-MEL-5 melanoma 82.3% | UACC-62 melanoma 87.3% | LOX IMVI melanoma 90.7% | SK-MEL-28 melanoma 115%
